Each structure is given as a SMILES string. About 83,000 compounds went through this panel and 20% of them were active in at least one assay; those are over-represented in the sample as a whole.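 Assay: single dose, 48 h. Readout: percent growth (0 = no net growth; negative = cell death). Active: <10.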 Unmarked numbers belong to inactive results. Activity calls are given as the source filed them.

Common to all, as to assay: NCI-60 one-dose screen, 48 h (100 = growth as untreated, 0 = no growth, -100 = all killed)
Holding throughout (conditions): 10 µM unless noted

The subject of test [1] is HCT-15 colon.
Test [2] concerns HT29 colon.
The subject of test [3] is SNB-75 CNS.
For test [4], the system named is SNB-19 CNS.
For test [5], the system named is SK-MEL-5 melanoma.
In test [6] the test system is UACC-62 melanoma.
Test [7] concerns LOX IMVI melanoma.
The subject of test [8] is SK-MEL-28 melanoma.
Test [9] concerns PC-3 prostate.
In test [10] the test system is U251 CNS.

With `Cn1c(=O)[nH]c(=O)c2nc(CCC(=O)NCCC(=O)O)c(=O)[nH]c21`, the growth in test [1] is 106%; in [2], 106%; in [3] it was 89%; in test [4] it was 104%; in test [5], 103%; in [6] it was 105%. For the same compound, the growth in test [7] is 98.6%; in test [8] it was 103%.

`Cc1[nH]c(-c2cc(N)ccc2Cl)c2c1C(=O)CCCC2`: the growth was 17.7% in test [1]; 12.8% in test [2]; 1.7% (active) in test [3]; 35.6% in [4]; 1.73% (active) in [5]; 15.7% in [6]. For the same compound, the growth is 3.58% (active) in test [7] and 59.1% in [8].

Take `CC(C)(C)c1cc(/C=N\NC(=O)/C=C/C=C/c2ccc3c(c2)OCO3)c(O)c(C(C)(C)C)c1`: the growth in [1] was 63.7%; in test [2] it was 92%; in [3], 31.9%; in test [4] it was 85.5%; in test [9], 69.1%; in [7] it was 61.7%. In [8], the growth is 85.8%.

Turning to `COc1ccc(-c2nc3ccc(-c4nc5ccc(N6CCN(C)CC6)cc5[nH]4)cc3[nH]2)cc1OC`, the growth is 91% in [1]; 49.4% in test [2]; 54% in test [3]; 90.3% in test [4]; 62.8% in test [9]; 19.2% in test [6]. In addition, the growth in [7] was 43.9%; in test [8], 39%.

Consider `Cn1cc(C(=O)c2nc(-c3c[nH]c4ccccc34)no2)c2ccccc21`, for which the growth in [1] is 25.6%; in test [2], 35.8%; in test [3], 55.6%; in [4], 91.8%; in test [5], 16.8%; in test [6], 60.3%. Moreover, the figures for the growth in [7] and in test [8] were 83.9% and 94%, respectively.

Consider `COc1cccc(-c2nn(C(C)(C)C)cc2-c2ccnc(NCCCNS(=O)(=O)c3ccc(C)cc3)c2)c1`, for which the growth in test [1] is 107%; in test [2], 105%; in [3], 69.8%; in test [4], 102%; in [9], 102%; in test [6], 107%. For the same compound, the values for the growth in [7] and in [8] were 99.5% and 112%, respectively.

As for `COc1cccc(-c2nc3sccn3c2-c2ccnc(NCCNS(=O)(=O)c3ccc(F)cc3)c2)c1`, the growth in [1] was 17.2%; in test [2], 24%; in test [3] it was 22.9%; in test [4], 50.5%; in test [9] it was 16.3%; in test [6] it was -9.01% (active). Further, the growth in test [7] was 25.1%; in test [8], 45.2%.

As to `CC(=O)O[C@H]1[C@@H]2OC(=O)C(CSc3ccccc3)[C@@H]2C[C@H]2O[C@]2(C)CC/C=C(\C)CCC[C@@H]1C` (some centres not stated), the growth in test [1] was 12.8%; in test [2], 19.5%; in test [3] it was 37.1%; in test [4], 68%; in test [5], 47%; in test [6], 38.3%. The growth in test [7] was 28.4%; in test [8] it was 37.7%.

With `CCOc1nc(-c2ccccc2)cc2c(O)c(C(=O)O)[nH]c(=O)c12`, the growth in [1] was 106%; in test [2], 104%; in test [3], 81.3%; in [4], 94.3%; in test [5], 90.6%; in test [6] it was 110%. Besides, the growth in [7] was 95.2%; in test [8], 138%.

Turning to `C=C(C)C(=O)Nc1ccc(NC(C)C)cc1`, the growth was 125% in [1]; 114% in test [2]; 102% in test [3]; 105% in test [4]; 134% in [5]; 118% in test [6]. Further, the values for the growth in test [7] and in test [8] were 114% and 119%, respectively.

As to `O=C1OC(c2ccccc2)C(O)=C1c1ccccc1` (configuration not stated), the growth in [1] was 108%; in [2], 111%; in test [3] it was 102%; in test [4], 105%; in test [9], 99.1%; in test [6] it was 104%. For the same compound, the growth in test [7] was 113%; in test [8], 120%.

As to `COc1cccc2c1C(=O)c1c(O)c3c(c(O)c1C2=O)C[C@](O)(C(=O)CO)C[C@H]3O[C@@H]1C[C@@H](NC(=O)CCCN(C)C2(c3ccc(F)cc3)CC3CCC2C3)[C@H](O)[C@@H](C)O1` (some centres not stated), the growth in test [1] was 3.39% (active); in test [2], -61.2% (active); in test [3], 30%; in test [4] it was -66% (active); in test [9], -76.7% (active); in test [7] it was -94.4% (active).

On to `O=[N+]([O-])c1ccc(Nc2nc(NCCN3CCOCC3)ncc2[N+](=O)[O-])cc1`, for which the growth in test [1] was 84.9%; in test [2], 91.8%; in [3] it was 76.4%; in test [4] it was 83.9%; in test [5] it was 96%; in test [6] it was 84.2%. Besides, the growth is 96.8% in test [7] and 98% in test [8].

Regarding `COc1cc(-c2nc(C(=O)NCC(=O)NO)nn2-c2ccc(Cl)cc2)cc(OC)c1OC`, the growth in test [1] is 101%; in [2], 96.4%; in test [3], 87.7%; in test [4] it was 100%; in [9] it was 87.9%; in test [7] it was 95.9%.

In the case of `CC(=O)NCC1c2c(n(C)c3c(Cl)c(Cl)ccc23)C(=O)NC1(C)C` (configuration not stated), the growth was 102% in test [1]; 108% in [2]; 87.7% in test [3]; 102% in [4]; 91% in test [9]; 94.4% in test [6]. Further, the growth in test [7] is 95%; in test [8] it was 111%.

Take `COc1cc2c(cc1-c1c(C)noc1C)ncc1nc(C3CCOCC3)n([C@@H](C)COC(F)F)c12`: the growth in [1] is 24.5%; in test [2], 18.8%; in test [3], 28.7%; in [4], 56.6%; in test [9], 39.2%; in [6] it was 20.7%. Further, the growth in test [7] is 24.2%; in [8] it was 53.5%.

Regarding `O=C1c2cc3c(cc2-c2c1c1cc(F)c(F)cc1c(=O)n2CCCn1ccnc1)OCO3`, the growth in test [1] is 4.66% (active); in test [2], 3.52% (active); in test [3], 24.4%; in [4], 15.7%; in [9], 9.43% (active); in [6], -61.4% (active). Besides, the growth is -20.4% (active) in test [7] and 34.8% in test [8].

Take `O=[N+]([O-])c1cnc(N2CCN(CC3CC3)CC2)nc1N1CCN(CC2CC2)CC1`: the growth in test [1] was 96%; in test [2], 87%; in test [3], 81%; in test [4], 100%; in test [5] it was 99.5%; in test [6], 110%. Further, the growth in test [7] is 99.6%; in test [8], 91.3%.

For the compound `CC(=O)OCCC/C(=C/c1cc2ccccc2c2ccccc12)[N+](=O)[O-]`, the growth in [1] was -81.8% (active); in [2], -44.7% (active); in test [3], -93.6% (active); in [4] it was -91.1% (active); in test [5] it was -100% (active); in [6], -90.2% (active). Also, the growth is -70.6% (active) in [7] and -99.5% (active) in test [8].

As for `COc1ccccc1Nc1nc(-c2cc3cccc(C(F)(F)F)c3oc2=O)cs1`, the growth was 16% in test [1]; 3.1% (active) in [2]; 15% in test [3]; 26.7% in test [4]; 21.2% in [9]; 17.3% in [7].

`C=C(C)[C@@H]1CC[C@]2(C(=O)OC)CC[C@]3(C)[C@H](CC[C@@H]4[C@@]5(C)C/C(=C/c6ccc(OC)cc6)C(=O)C(C)(C)[C@@H]5CC[C@]43C)[C@@H]12`: the growth was 59.6% in test [1]; 32.1% in [2]; 75.7% in test [3]; 108% in test [4]; 84.9% in test [9]; 99.7% in test [6]. Besides, the growth in test [7] is 79.6%; in test [8], 102%.

As for `C=C1C(=O)O[C@H]2[C@H]1CC/C(COC(=O)c1cc3cc(OC)ccc3[nH]1)=C\CC[C@@]1(C)O[C@@H]21`, the growth in [1] was -43.5% (active); in [2], -83.4% (active); in [4] it was -64.3% (active); in test [10], -97.7% (active); in test [9], -71.5% (active); in test [6] it was -90.6% (active). In addition, the growth was -91% (active) in test [7] and -80.8% (active) in test [8].

`O=C(C(=O)c1ccc2c(c1)OCO2)c1ccc2c(c1)OCO2`: the growth in [1] is 110%; in test [2], 103%; in test [3], 90.3%; in test [4] it was 104%; in test [9] it was 100%; in test [6], 105%. Besides, the growth in [7] is 106%; in [8], 110%.

In the case of `Cc1ccc2c(C(C[N+](=O)[O-])c3ccccc3)c(-c3ccccc3)[nH]c2c1` (configuration not stated), the growth is 18.8% [9.5 µM] in test [1]; 0.357% [9.5 µM] (active) in test [2]; -6.93% [9.5 µM] (active) in test [3]; 37.4% [9.5 µM] in [4]; 32.8% [9.5 µM] in [5]; 38% [9.5 µM] in [6]. Also, the growth was 28.5% [9.5 µM] in [7] and 49.3% [9.5 µM] in [8].

For `C=C(C)C1CC(O)C2(C)CCCC3C2C1CC(C)C3(C)CC/C(C)=C/C(O)C1CCC(=O)c2c(OC)cc(OC)cc21` (configuration not stated), the growth in [1] is 30.7%; in test [2], 46.6%; in [3] it was 38.3%; in test [4], 56.5%; in [9], 20.9%; in test [6], 36.5%. Moreover, the results for the growth in test [7] and in [8] were 22.5% and 49.6%, respectively.

Take `O=c1oc2c(C(F)(F)F)cccc2cc1-c1csc(Nc2ccc(OCCF)cc2)n1`: the growth is 17.3% in test [1]; -11.5% (active) in test [2]; 19.3% in test [3]; 27.7% in [4]; 21% in test [9]; 19.7% in test [7].

For the compound `N#CCCN=Nc1c(O)[nH]c2ccc([N+](=O)[O-])cc12`, the growth in test [1] is 102%; in test [2], 101%; in [3], 70.5%; in test [4] it was 100%; in test [9] it was 99.7%; in test [6], 93.2%. The growth was 90.3% in test [7] and 112% in test [8].

Consider `COc1ccc(Nc2cc(C)nc(N3CCN(c4ccnc5cc(Cl)ccc45)CC3)n2)cc1`, for which the growth in test [1] was 14.8%; in test [2] it was 9.85% (active); in test [3], 42.7%; in [4], 48.1%; in [9], 33%; in [6], 17.7%. The growth in [8] was 59.9%.

For `N#CN1CC[C@H](C(=O)Nc2cc3cc(C(N)=O)ccc3cn2)C1`, the growth was 3.81% (active) in test [1]; -31.2% (active) in test [2]; -28.4% (active) in test [3]; 7.87% (active) in [4]; 2.76% (active) in [9]; 4.7% (active) in [7]. Further, in [8], the growth was -9.92% (active).

Take `Clc1ccc2c(NCCNc3nc(N4CCOCC4)nc4ccccc34)ccnc2c1`: the growth in test [1] was 15.2%; in test [2] it was -69.2% (active); in [3], -94.4% (active); in [4], 5.66% (active); in test [9], 34%; in test [6], -64.9% (active). Further, the growth in test [7] was -83.5% (active); in test [8], -47.5% (active).

For `COc1ccc(CN2c3ccccc3Sc3ccccc32)cc1O`, the growth is 33.1% in test [1]; 8.73% (active) in [2]; 26.6% in test [3]; 33% in [4]; 26.1% in test [9]; 43.1% in test [7].

`c1csc(C2=NN3C(C2)c2ccccc2OC3c2ccncc2)c1` (configuration not stated): the growth in test [1] is 95.5%; in [2], 107%; in test [3], 82.2%; in test [4] it was 90.5%; in test [5], 92.7%; in test [7] it was 89.3%. The growth in [8] is 107%.

For the origin of these results see PubChem BioAssay (NCI).
